According to PubChem BioAssay:
“And” between values parts separate entries of the source, which are not always exact repeats. Equal entries are not always repeated. The source made the active and inactive calls.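 The calls were made as follows, unless noted: active = thallium flux through the channel raised or lowered by more than 3 SD from vehicle-only wells, actives on both sides; inactive = the rest.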

Experiments:
[1] = P. berghei load reduction in hepatocytes – cell-based, HepG2, luciferase luminescence, HepG2 viability, primary screen (AID 624349; in the data active = parasite load remaining mostly below about 12%, no sharp cut-off; inactive = mostly above about 10%;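 also: 100% = mean of DMSO negative control wells on the same plate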); details: P. berghei liver stage in HepG2, luciferase luminescence, concentration not given here; parasite load remaining: stronger effect = lower value; viability: measured here: HepG2 viability without parasites
[2] = signal quenchers or enhancers, Cy5 substrate/SSB – biochemical, NIH Clinical Collection, E. coli SSB, artefact control for HCV NS3 helicase inhibitor project (AID 743268; call rule not given here); details: Cy5-oligo bound E. coli SSB, fluorescence interference
[3] = test system: Hepatitis C virus NS3 helicase; test: blockers of NS3h binding to DNA – biochemical, fluorescence polarization, NIH Clinical Collection, primary screen (AID 743270; call rule not given here); details: NS3 helicase binding to Cy5-dT15 DNA, stronger effect = higher value, concentration not given here
[4] = target: Single-stranded DNA-binding protein (Escherichia coli (strain K12)) (UniProt P0AGE0); test: SSB-ssDNA binding inhibitors – biochemical, fluorescence polarization, NIH Clinical Collection, counter-screen for HCV NS3 helicase inhibitor project (AID 743271; in the data active = inhibition above about 28%); details: E. coli SSB-DNA binding, stronger effect = higher value, concentration not given here
[5] = compounds distorting NS3 helicase fluorescence signal – biochemical, NIH Clinical Collection, artefact control for HCV NS3 helicase inhibitor project (AID 743272; call rule not given here;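 also: HCV NS3 helicase with a Cy5 labelled single stranded DNA probe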); details: fluorescence interference counterscreen, HCV NS3 helicase assay; stronger effect = lower value
[6] = modulation of C. elegans fzo-1 (AID 1259413; call rule not given here;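 also: fzo-1 mutant C. elegans worms in liquid wells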); details: C. elegans fzo-1 modulator screen, mean read-out; stronger effect = higher value
[7] = viability loss with induced miR-34 in A549 – imaging, A549 dox-inducible miR-34, nuclei and caspase counts, primary screen (AID 1347080;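 active = compounds whose cell count with miR-34 switched on is under 0.7 times the count with it off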); details: A549 miR-34 inducible, Hoechst nuclei count, 48 h
[8] = MELAS cybrid and Rieske KO viability enhancers – cell-based, MELAS cybrids, Rieske KO mouse fibroblasts, CellTiter-Glo, primary screen (AID 1508586;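 active = mean z-score across replicates of 1.96 or higher in either the MELAS or the Rieske mutant cell line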;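 also: z relative to plate mean and SD of compound and empty wells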); details: low glucose
[9] = test system: F380Y; test: BK channel mutant inhibitors and activators – cell-based, U2OS BacMam, thallium flux, beta subunits, selectivity assay, profiling panel (AID 1259406); details: U2OS BacMam BK variants, at 30 µM;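 also: initial slope of Thallos dye fluorescence rise after thallium is added; log ratio against the mean of 0.3% DMSO vehicle wells on the same plate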
[10] = test system: F380Y/beta1; test: as above; details: U2OS BacMam BK variants, at 30 µM
[11] = test system: F380Y/beta2Delta; test: as above; details: U2OS BacMam BK variants, at 30 µM
[12] = test system: F380Y/beta4; test: as above; details: U2OS BacMam BK variants, at 30 µM
[13] = target: Calcium-activated potassium channel subunit alpha-1 (Homo sapiens) + Leucine-rich repeat-containing protein 26 (Homo sapiens) (UniProt Q12791+Q2I0M4); test: as above; details: U2OS BacMam BK variants, F380Y/Slo1WT/gamma1, at 30 µM
Calcium-activated potassium channel subunit alpha-1 (Homo sapiens) + Leucine-rich repeat-containing protein 26 (Homo sapiens), sequence (Q2I0M4 whole entry, looked up, one chain of several): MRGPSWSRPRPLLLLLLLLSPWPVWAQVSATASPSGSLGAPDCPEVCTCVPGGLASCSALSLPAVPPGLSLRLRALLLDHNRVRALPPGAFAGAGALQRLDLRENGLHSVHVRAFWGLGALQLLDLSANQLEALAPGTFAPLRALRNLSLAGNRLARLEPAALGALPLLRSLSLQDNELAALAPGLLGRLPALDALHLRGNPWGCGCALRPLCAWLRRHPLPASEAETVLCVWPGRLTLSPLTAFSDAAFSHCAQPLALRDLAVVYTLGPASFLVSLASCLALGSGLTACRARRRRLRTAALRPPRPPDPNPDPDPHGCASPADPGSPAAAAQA

[14] = test system: R275C; test: as above; details: U2OS BacMam BK variants, at 30 µM
[15] = test system: R275C/beta1; test: as above; details: U2OS BacMam BK variants, at 30 µM
[16] = test system: R275C/beta2Delta; test: as above; details: U2OS BacMam BK variants, at 30 µM
[17] = test system: R275C/beta4; test: as above; details: U2OS BacMam BK variants, at 30 µM
[18] = test system: R275C/Slo1WT/beta2; test: as above; details: U2OS BacMam BK variants, at 30 µM
[19] = stronger effect = lower value, cell number ratio, induced over uninduced
[20] = measured here: relative caspase fold change +Dox/-Dox
[21] = measured here: total cells with miR-34 induction, stronger effect = lower value
[22] = measured here: total cells without miR-34 induction
[23] = MELAS cybrid survival, CellTiter-Glo 48 h, stronger effect = higher value
[24] = Rieske KO mouse fibroblast survival, CellTiter-Glo 72 h

C[C@H]1[C@@H](OC(=O)CCC(=O)O)O[C@@H]2OC3(C)CC[C@H]4[C@H](C)CC[C@@H]1[C@@]24OO3
74.2% and 68%: viability [1]
5910: cell count [7, 22]
6160: cell count [7, 21]
0.615: z-score [8, 24]
0.836: fold change [7, 20]
inactive: parasite load remaining [1] 54.9% and 19.6% | fluorescence ratio [2] 1.05 | inhibition [3] 4.36% | inhibition [4] -3.18% | fluorescence ratio [5] 0.99 | mean signal [6] 258 | fold change [7, 19] 1.04 | z-score [8, 23] -1.42 | log fold change Tl+ flux [9] 0.0198 | log fold change Tl+ flux [10] 0.0472 | log fold change Tl+ flux [11] 0.00204 | log fold change Tl+ flux [12] 0.00589 | log fold change Tl+ flux [13] -0.0126 | log fold change Tl+ flux [14] 0.0183 | log fold change Tl+ flux [15] 0.0209 | log fold change Tl+ flux [16] 0.00454 | log fold change Tl+ flux [17] -0.0146 | log fold change Tl+ flux [18] 0.000694

CC1CC2C3CCC4=CC(=O)C=CC4(C)[C@@]3(Cl)C(O)CC2(C)C1(O)C(=O)CO (some centres not stated)
1.07: fold change [7, 20]
7120: cell count [7, 21]
active: log fold change Tl+ flux [10] 0.0975 | log fold change Tl+ flux [15] 0.106
67.8%: viability [1]
8490: cell count [7, 22]
inactive: parasite load remaining [1] 68.1% | fluorescence ratio [2] 0.98 | inhibition [3] -0.22% | inhibition [4] -1.97% | fluorescence ratio [5] 0.95 | mean signal [6] 282 | fold change [7, 19] 0.839 | log fold change Tl+ flux [9] 0.104 | log fold change Tl+ flux [11] -0.00287 | log fold change Tl+ flux [12] 0.0497 | log fold change Tl+ flux [13] 0.0373 | log fold change Tl+ flux [14] -0.0315 | log fold change Tl+ flux [16] 0.0411 | log fold change Tl+ flux [17] 0.0585 | log fold change Tl+ flux [18] 0.0245

CC1(C)SC2C(NC(=O)C(N)c3ccccc3)C(=O)N2C1C(=O)O (configuration not stated)
inactive: parasite load remaining [1] 64.5% | fluorescence ratio [2] 1.05 | inhibition [3] -3.18% | inhibition [4] -3.53% | fluorescence ratio [5] 1.03 | mean signal [6] 248 | fold change [7, 19] 0.924 | log fold change Tl+ flux [9] 0.0123 | log fold change Tl+ flux [10] -0.00858 | log fold change Tl+ flux [11] -0.029 | log fold change Tl+ flux [12] -0.0312 | log fold change Tl+ flux [13] 0.0123 | log fold change Tl+ flux [14] 0.0182 | log fold change Tl+ flux [15] -0.0441 | log fold change Tl+ flux [16] 0.02 | log fold change Tl+ flux [17] -0.0148 | log fold change Tl+ flux [18] -0.0117
9300: cell count [7, 21]
1.56: fold change [7, 20]
97.1%: viability [1]
10100: cell count [7, 22]

CC1CNc2c(cccc2S(=O)(=O)N[C@@H](CCCN=C(N)N)C(=O)N2CC[C@@H](C)C[C@@H]2C(=O)O)C1 (some centres not stated)
-0.277 and -0.497: z-score [8, 24]
1.15: fold change [7, 20]
11700: cell count [7, 22]
inactive: parasite load remaining [1] 91.7% and 25.6% | fluorescence ratio [2] 1.01 | inhibition [3] -2.77% | inhibition [4] -0.1% | fluorescence ratio [5] 0.96 | mean signal [6] 269 | fold change [7, 19] 0.891 | z-score [8, 23] -0.605 and 0.47 | log fold change Tl+ flux [9] -0.00418 | log fold change Tl+ flux [10] 0.00744 | log fold change Tl+ flux [11] 0.0133 | log fold change Tl+ flux [12] 0.00267 | log fold change Tl+ flux [13] -0.0355 | log fold change Tl+ flux [14] -0.0227 | log fold change Tl+ flux [15] -0.0183 | log fold change Tl+ flux [16] -0.0418 | log fold change Tl+ flux [17] -0.0138 | log fold change Tl+ flux [18] 0.0382
10400: cell count [7, 21]
75.9% and 68%: viability [1]

Nc1ccn([C@@H]2CS[C@H](CO)O2)c(=O)n1
1.73: fold change [7, 20]
121% and 70.7%: viability [1]
11100: cell count [7, 22]
inactive: parasite load remaining [1] 60.8% and 120% | mean signal [6] 246 | fold change [7, 19] 0.962 | z-score [8, 23] -0.0861 | log fold change Tl+ flux [9] 0.00141 and 0.0147 | log fold change Tl+ flux [10] -0.0646 and -0.0414 | log fold change Tl+ flux [11] -0.00742 and 0.0531 | log fold change Tl+ flux [12] -0.0496 and -0.00739 | log fold change Tl+ flux [13] 0.0127 and 0.0118 | log fold change Tl+ flux [14] -0.0937 and 0.0141 | log fold change Tl+ flux [15] -0.00105 and 0.0176 | log fold change Tl+ flux [16] 0.0208 and -0.0112 | log fold change Tl+ flux [17] 0.00653 and -0.00304 | log fold change Tl+ flux [18] 0.00916 and -0.0234
10700: cell count [7, 21]
0.0484: z-score [8, 24]
